# Compound activity from PubChem BioAssay.
# HepG2 viability: counter-screen for TGF-b inhibitors: cytotoxicity in HepG2 cells; HepG2 CAGA-GFP viability, ATP luminescence, 18 h; Potency, µM (series often up to 46.1 µM), for the others: top-dose activity change, negative = cytotoxicity, usual class: cytotoxic; actives 0.76% (n = 410,000); AID 588856; further: potency means the concentration at half of the fitted maximal effect
#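 HepG2 CAGA-GFP cells (1000/well, DMEM with 1% FBS) received compound, then TGF-beta at 500 pg/mL final, and were incubated 18 hours at 37 degrees C. Viability was read by CellTiter-Glo luminescence. Media-only wells were set as complete cell-killing and DMSO as no toxicity.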
# TDP1 cell CPT: growth inhibition of DT40 Tdp1-/-;hTDP1 cells with camptothecin (screen for TDP1 inhibitors) | chicken DT40 Tdp1-/-;hTDP1 cells + 20 nM CPT, ATP luminescence, 48 h | Potency, µM (titrated, usually from 46.2 µM), for inactives: top-dose activity change, negative = growth inhibition, actives largely listed as inhibitors | actives 12% (n = 420,000) | AID 686979; further: potency means the concentration at half of the fitted maximal effect; on the % scale 0 is the no-effect control and ±100 the full control effect; nearly all actives have a fitted effect of over 55% in size
#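 Chicken DT40 Tdp1-/- cells complemented with human TDP1, 400 cells/well, exposed to compounds plus 20 nM camptothecin for at least 48 h at 37 C; viability read as ATP content by CellTiter-Glo luminescence.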
# DT40 TDP1 no CPT: qHTS for Inhibitors of human tyrosyl-DNA phosphodiesterase 1 (TDP1): qHTS in cells in absence of CPT; actives 15% (n = 420,000); DT40 Tdp1-/- hTDP1 cells, no CPT, ATP luminescence, 48 h; Potency, µM (series often up to 46.2 µM), inactives show at the highest dose activity change, negative = growth inhibition, usual class: inhibitors; further: potency means the concentration at half of the fitted maximal effect; on the % scale 0 is the no-effect control and ±100 the full control effect; nearly all actives have a fitted effect of over 55% in size
#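 Stably hTDP1-transfected Tdp1-null chicken DT40 cells were treated with library compounds minus camptothecin and grown for at least 48 hr at 37 °C, after which cellular ATP was quantified by luminescence.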
# IL1B secr inh: inflammasome signaling inhibition, IL-1 beta readout | THP-1 LPS/ATP IL-1B secretion, AlphaLISA, 16 h; stronger effect = lower value | activity change, % at 57.5 µM | actives 4.7% (n = 360,000) | AID 743279; in the data active means activity change below about -50%; inconclusive means mostly about -30% to -49%; further: on the % scale 0 is the no-effect control and ±100 the full control effect
#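 Secreted IL-1B measured by AlphaLISA bead assay after 16 h compound exposure of THP-1 cells; compounds (final up to 57.5 uM) added 1 h before LPS (250 ng/mL) and ATP (1.25 mM) stimulation; lower signal means less secretion.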
# TGFb SMAD3 inh: blocks TGF-b signaling; Potency, µM (top dose mostly 46.1 µM), for inactives: top-dose activity, negative = inhibition, hits mostly inhibitors; HepG2 CAGA-GFP TGF-b/SMAD3 reporter, GFP fluorescence, 18 h; TGF-beta stimulated, 500 pg/mL final; actives 1.2% (n = 410,000); further: potency means the concentration at half of the fitted maximal effect; on the % scale 0 is the no-effect control and ±100 the full control effect; nearly all actives have a fitted effect of over 65% in size
#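 HEPG2 CAGA-GFP, 1000 cells/well; 2 h settle, 37 C; cpd via pin tool; TGF-b 500 pg/mL final; 18 h, 37 C; GFP imaging ex488/em500-530; %Activity normalised to -TGF-b and +DMSO controls; CRC fit, curve class.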
# TDP1 block: inhibitors of human tyrosyl-DNA phosphodiesterase TDP1; recombinant TDP1, AlphaScreen DNA substrate cleavage; Potency, µM (highest dose often 130 µM), for the others: top-dose activity change, negative = inhibition, actives largely listed as inhibitors; actives 0.28% (n = 350,000); AID 485290; further: potency means the concentration at half of the fitted maximal effect; on the % scale 0 is the no-effect control and ±100 the full control effect; nearly all actives have a fitted effect of over 40% in size
# Target sequence (Q9NUW8 whole entry, looked up): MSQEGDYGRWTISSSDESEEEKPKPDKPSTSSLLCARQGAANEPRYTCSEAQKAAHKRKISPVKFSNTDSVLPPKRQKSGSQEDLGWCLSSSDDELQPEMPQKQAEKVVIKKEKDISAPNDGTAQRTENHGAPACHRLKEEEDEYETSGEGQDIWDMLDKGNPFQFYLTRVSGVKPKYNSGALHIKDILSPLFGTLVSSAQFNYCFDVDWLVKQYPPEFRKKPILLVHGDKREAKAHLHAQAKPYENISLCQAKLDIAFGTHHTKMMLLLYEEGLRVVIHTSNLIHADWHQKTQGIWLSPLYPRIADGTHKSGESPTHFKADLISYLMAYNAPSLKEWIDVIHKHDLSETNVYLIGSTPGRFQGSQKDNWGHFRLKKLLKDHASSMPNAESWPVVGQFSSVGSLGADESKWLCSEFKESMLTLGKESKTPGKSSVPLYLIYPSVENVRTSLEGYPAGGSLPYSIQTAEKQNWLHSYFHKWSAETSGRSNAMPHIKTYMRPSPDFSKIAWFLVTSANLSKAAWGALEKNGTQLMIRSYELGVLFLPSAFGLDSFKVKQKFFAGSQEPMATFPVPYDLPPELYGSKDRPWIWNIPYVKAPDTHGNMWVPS
#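 Steps: enzyme plus compound, 15 min RT; add biotin/phosphotyrosine-FITC oligonucleotide (15 nM final), react 5 min; add donor/acceptor beads (10 ug/ml final), 10 min; read AlphaScreen. Tdp1 at 1 nM final.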
# * hit, by the source's call; ? = inconclusive; . = not tested or not shown; [ ] = dose if it differs, or a comment. The list is not random: actives were taken first. Their share in the collection is about 18%. Unless noted, the call rests on the fitted dose curve; in most records, active means well fitted curve in the direction sought with a large enough effect; inconclusive means small, poorly fitted or top-dose-only effect, or another doubt; inactive means no such curve, though single readings can be large; an effect the other way counts as inactive or inconclusive.
SMILES,HepG2 viability,TDP1 cell CPT,DT40 TDP1 no CPT,IL1B secr inh,TGFb SMAD3 inh,TDP1 block
COc1ccc(CNC(=O)C(=O)NCC2CCCN2S(=O)(=O)c2cccs2)cc1 (stereo not drawn),-19.2%,?,?,-3.2,0.0%,.
CC(O)(CS(=O)(=O)Cc1ccc(Cl)cc1)C(=O)Nc1cccc(C(F)(F)F)c1 (stereo not drawn),-7.9%,-29.1%,?,4.6,-8.2%,0.0%
NC(=O)c1ccc(NC(=O)CSC2=Nc3ccccc3C3CC=NN23)cc1 (stereo not drawn),-14.9%,9.2µM*,20.6µM*,12.0,-11.3%,3.8%
CCN(CC)C(=O)C1CCCN(c2ccc([N+](=O)[O-])cc2/C=N/NC(=O)c2cccc(O)c2)C1 (stereo not drawn),-1.0%,?,?,-60.6*,1.3%,3.8%
Cc1ccc(S(=O)(=O)N2CCCc3ccccc32)cc1,0.2%,-24.3%,?,32.3,-6.8%,.
Cc1cc(O)ccc1Nc1nc(-c2cccnc2)cs1,5.8%,-50.8%,-51.8%,-0.5,-13.1%,.
COc1ccc(C(=O)N2CCC3(CCCN(Cc4cc(C(F)(F)F)cc(C(F)(F)F)c4)C3)CC2)cc1,.,20.6µM*,?,.,.,.
CCCCCC(=O)Nc1ccc(C(=O)COC(=O)CN2C(=O)NC3(CCCC3)C2=O)cc1,-0.7%,-2.7%,5.8%,7.0,-0.1%,1.2%[0.505 µM]
CC1Sc2ccc(S(=O)(=O)CCC(=O)NC3CCCC(C)C3C)cc2NC1=O (stereo not drawn),-18.6%,20.6µM*,20.6µM*,21.8,?,7.3%
COCc1c(C(=O)NC2CCCC2)cnn1-c1nccc(-c2cc(C)sc2C)n1,.,-11.5%[9.04 µM],?,.,.,.
O=C1CCC(C(=O)N2CCN(c3cnccn3)CC2)CN1CCc1ccccc1 (stereo not drawn),1.7%,-12.7%,-7.5%,-4.0,13.4%,.
COc1ccc(CNC(=O)CN(CC2CCCO2)C(=O)CNS(=O)(=O)c2ccc(F)cc2)cc1 (stereo not drawn),-0.9%,-22.0%,-9.0%,17.8,-23.7%,2.9%
OC(CCCN1CCCCC1)(c1ccccc1)c1ccc(C(F)(F)F)cc1 (stereo not drawn),-9.4%,?,18.4µM*,-22.2,-3.3%,.
COC(=O)c1ccccc1COc1cccn2c(N(C)CC3CC3)c(C)nc12,-11.6%,?,18.4µM*,-13.0,-1.3%,.
CCC(C)n1c(-c2cccs2)nc2nc3ccccc3nc21 (stereo not drawn),-7.4%,18.4µM*,11.6µM*,17.5,13.7%,-4.7%
O=C(NC1CCCCC1)c1ccc(CSc2nc3ccncc3n2Cc2ccccc2)cc1,-39.2%,?,20.6µM*,.,?,5.1%
Cc1ccc(-c2nc(-c3ccccn3)no2)cc1Cl,11.2µM*,?,11.6µM*,17.4,-2.3%,4.0%
CN(CC1CCCN(CCc2cccc(C(F)(F)F)c2)C1)C(=O)c1cc2ccccc2o1 (stereo not drawn),-82.3%,?,13µM*,-59.8*,12.6µM*,.
COc1cccc(CNC(=O)[C@@H]2CCCN2C(=O)[C@@H]2CCCN2C(=O)OC(C)(C)C)c1,.,-21.3%,-22.7%,33.8,.,.
CC1(C)OC(=O)C2(Cc3c(F)cccc3N3CCCC32)C(=O)O1 (stereo not drawn),-0.6%,.,.,.,-2.8%,.
CCN(CC)C(=O)C1CCN(c2nnc(C)c3c(C)n(-c4ccc(Cl)cc4)nc23)CC1,-3.1%,-5.4%,4.0%,.,-22.4%,2.8%
c1ccc2c(c1)CCN(c1nc3cc4c(cc3s1)OCCO4)C2,-59.7%,10.3µM*,?,-57.9*,-18.4%,9.4%
CCOc1ccc(Cl)cc1/C=C1/C(=O)ON=C1C,0.1%,?,?,-13.7,-9.8%,.
C[C@@H]1CC(=O)[C@H]2CC(CO)=CCC[C@@H]2[C@@]1(C)CC/C(=C/CO)CO,-21.6%,-5.1%,-5.1%,-3.0,-13.2%,.
c1ccc(COc2ncnc3c2ncn3CCCN2CCN(c3ccccn3)CC2)cc1,-9.3%,?,16.4µM*,-25.5,?,.
SMILES,HepG2 viability,TDP1 cell CPT,DT40 TDP1 no CPT,IL1B secr inh,TGFb SMAD3 inh,TDP1 block
O=[N+]([O-])c1ccc(N2CCN(c3ccccc3)CC2)nc1,1.8%,1.3%,-8.0%,-5.0,0.0%,.
Cc1ccc(C(=O)c2cn(Cc3cccc(F)c3)c3nc(C)ccc3c2=O)cc1,-26.8%,?,20.6µM*,.,-27.0%,3.6%
COc1cc(C(=O)N2CCN(c3ccccc3)CC2)c2ccccc2n1,-3.0%,0.92µM*,0.731µM*,78.2,-2.8%,.
Cc1ccc(Sc2sc(=O)n(C)c2S(=O)(=O)c2ccc(C)cc2)cc1,-5.1%,?,20.6µM*,4.2,1.7%,-3.4%
COCCNC(=O)CSc1ccc(Cl)cc1,4.6%,16.1%,-14.5%,0.0,-4.3%,0.0%
O=C(Nc1ccccc1Cl)c1cc(C2CCCCN2C(=O)c2ccccc2)on1 (stereo not drawn),-9.9%,29.1µM*,?,9.3,?,.
Cc1ccc(S(=O)(=O)N2CCOC2CNC(=O)C(=O)NCc2ccc(Cl)cc2)cc1 (stereo not drawn),-19.2%,?,20.6µM*,0.0,-24.5%,1.8%
CCCC(=O)c1ccc(N2CCCCCC2)c(F)c1,-3.6%,?,23.1µM*,-8.3,-1.8%,2.0%
O=C(Nc1ccc(Cl)c(S(=O)(=O)N2CCCCC2)c1)c1cnccn1,-21.2%,-20.8%,-14.7%,0.0,-24.9%,2.5%
CC1CN(CC(=O)Nc2ccc([N+](=O)[O-])cc2Br)CC(C)O1 (stereo not drawn),-12.2%,-16.0%,-14.4%,-0.3,-3.3%,0.6%
CCOc1ccc2[nH]cc(-c3csc(N)n3)c2c1,-2.1%,?,10.3µM*,-4.7,-27.0%,.
